Counter-ions that a name gives are not always drawn. ± gives the standard error. Hit rate of the full screen: of about 1,300 compounds, about 130 (10%) showed an effect of 50% or more. The list comes from a sample in which strong results are over-represented; it also holds similar structures and randomly drawn compounds.
System: Trichoderma virens ATCC 9645
Assay: growth yield (OD600) with compound + IPBC relative to untreated control; higher = less growth inhibition
Settings: compound concentration: 100 uM, IPBC concentration: 200 ng/ml
Summary of the method: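 Growth appears as means of duplicate screens, relative to the control containing neither agent. To obtain it, OD600 was read on a BioTek EL800 at 40 h and 72 h. The cultures were 100 μl aliquots in 96-well plates at 30 °C, holding Trichoderma virens ATCC 9645 spores at 15,000 spores ml^−1 in potato dextrose broth, library compounds at 100 μM final, and, in some wells, a biocide at 200 ng ml^−1.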

Row | Compound | growth yield (40 h) [%] | growth yield (72 h) [%]
1 | CCN1CCCC(OC(=O)C(c2ccccc2)c2ccccc2)C1 (centres undefined) [Piperidolate hydrochloride] + CCCCNC(=O)OCC#CI [3-iodo-2-propynyl butylcarbamate (IPBC)] | 85.5 ± 1.6 | 94.08 ± 0.73
2 | O=C([O-])c1ccccc1-c1c2cc(Br)c(=O)cc-2oc2[c]([Hg+])c([O-])c(Br)cc12.[Na+].[Na+].[OH-] [Merbromin] + CCCCNC(=O)OCC#CI [3-iodo-2-propynyl butylcarbamate (IPBC)] | 5.4 ± 0.64 | 3.99 ± 0.21
3 | C#C[C@]1(O)CC[C@H]2[C@@H]3CCC4=CC(=O)CC[C@@H]4[C@H]3CC[C@@]21C [Norethindrone] + CCCCNC(=O)OCC#CI [3-iodo-2-propynyl butylcarbamate (IPBC)] | 55.1 ± 1.4 | 83.06 ± 0.63
4 | CC[C@@]1([C@@H]2O[C@@H]([C@H]3O[C@@](O)(CO)[C@H](C)C[C@@H]3C)C[C@@H]2C)CC[C@H]([C@]2(C)CC[C@]3(C[C@H](O)[C@@H](C)[C@@H]([C@@H](C)[C@@H](OC)[C@H](C)C(=O)O)O3)O2)O1 [Monensin sodium salt] + CCCCNC(=O)OCC#CI [3-iodo-2-propynyl butylcarbamate (IPBC)] | 79.4 ± 9.8 | 89.6 ± 9.2
5 | CCCCCOC(=O)Nc1nc(=O)n([C@@H]2O[C@H](C)[C@@H](O)[C@H]2O)cc1F [Capecitabine] + CCCCNC(=O)OCC#CI [3-iodo-2-propynyl butylcarbamate (IPBC)] | 99.28 ± 0.48 | 98.58 ± 0.84
6 | CCCCN(CCCC)CCC(O)c1cc2c(Cl)cc(Cl)cc2c2cc(C(F)(F)F)ccc12 (centres undefined) [Halofantrine hydrochloride] + CCCCNC(=O)OCC#CI [3-iodo-2-propynyl butylcarbamate (IPBC)] | 13.8 ± 0.16 | 7.66 ± 1.1
7 | CC(C)(C)C(=O)OCOC(=O)[C@@H]1N2C(=O)[C@@H](NC(=O)[C@H](N)c3ccccc3)[C@H]2SC1(C)C [Pivampicillin] + CCCCNC(=O)OCC#CI [3-iodo-2-propynyl butylcarbamate (IPBC)] | 125 ± 1.3 | 119.9 ± 0.73
8 | CC[C@H]1OC(=O)[C@H](C)[C@@H](O[C@H]2C[C@@](C)(OC)[C@@H](O)[C@H](C)O2)[C@H](C)[C@@H](O[C@@H]2O[C@H](C)C[C@H](N(C)C)[C@H]2O)[C@](C)(O)C[C@@H](C)[C@@H]2N[C@@H](COCCOC)O[C@H]([C@H]2C)[C@]1(C)O [Dirithromycin] + CCCCNC(=O)OCC#CI [3-iodo-2-propynyl butylcarbamate (IPBC)] | 89 ± 9.5 | 94.9 ± 6.4
9 | CCCc1cc(=O)[nH]c(=S)[nH]1 [Propylthiouracil] + CCCCNC(=O)OCC#CI [3-iodo-2-propynyl butylcarbamate (IPBC)] | 90.1 ± 11 | 93 ± 6.4
10 | CN(C)/N=N/c1[nH]cnc1C(N)=O [Dacarbazine] + CCCCNC(=O)OCC#CI [3-iodo-2-propynyl butylcarbamate (IPBC)] | 86.25 ± 0.48 | 93.03 ± 0.52
11 | C[C@@H](O[C@H]1OCCN(Cc2n[nH]c(=O)[nH]2)[C@H]1c1ccc(F)cc1)c1cc(C(F)(F)F)cc(C(F)(F)F)c1 [Aprepitant] + CCCCNC(=O)OCC#CI [3-iodo-2-propynyl butylcarbamate (IPBC)] | 113 ± 12 | 104 ± 8.8
12 | CCCCCCNC(=O)n1cc(F)c(=O)[nH]c1=O [Carmofur] + CCCCNC(=O)OCC#CI [3-iodo-2-propynyl butylcarbamate (IPBC)] | 21.9 ± 0.95 | 31.4 ± 0.32
13 | CN[C@H](CC(C)C)C(=O)N[C@H]1C(=O)N[C@@H](CC(N)=O)C(=O)N[C@H]2C(=O)N[C@H]3C(=O)N[C@H](C(=O)N[C@H](C(=O)O)c4cc(O)cc(O)c4-c4cc3ccc4O)[C@H](O)c3ccc(c(Cl)c3)Oc3cc2cc(c3O[C@@H]2O[C@H](CO)[C@@H](O)[C@H](O)[C@H]2O[C@H]2C[C@](C)(N)[C@H](O)[C@H](C)O2)Oc2ccc(cc2Cl)[C@H]1O [Vancomycin hydrochloride] + CCCCNC(=O)OCC#CI [3-iodo-2-propynyl butylcarbamate (IPBC)] | 84.2 ± 0.95 | 98.27 ± 0.52
14 | OCCN(CCO)c1nc(N2CCCCC2)c2nc(N(CCO)CCO)nc(N3CCCCC3)c2n1 [Dipyridamole] + CCCCNC(=O)OCC#CI [3-iodo-2-propynyl butylcarbamate (IPBC)] | 44.5 ± 1.6 | 57.37 ± 0.52
15 | COc1ccc([C@@H]2CC(=O)c3c(O)cc(O[C@@H]4O[C@H](CO[C@@H]5O[C@@H](C)[C@H](O)[C@@H](O)[C@H]5O)[C@@H](O)[C@H](O)[C@H]4O)cc3O2)cc1O [Hesperidin] + CCCCNC(=O)OCC#CI [3-iodo-2-propynyl butylcarbamate (IPBC)] | 86.41 ± 0.64 | 92.6 ± 2.2
16 | Cc1cccc(C)c1OCC(=O)N[C@@H](Cc1ccccc1)[C@@H](O)C[C@H](Cc1ccccc1)NC(=O)[C@H](C(C)C)N1CCCNC1=O [Lopinavir] + CCCCNC(=O)OCC#CI [3-iodo-2-propynyl butylcarbamate (IPBC)] | 108 ± 5.4 | 111 ± 5.1
17 | CNCCc1ccccn1 [Betahistine mesylate] + CCCCNC(=O)OCC#CI [3-iodo-2-propynyl butylcarbamate (IPBC)] | 88 ± 8.3 | 92 ± 5.6
18 | O=C(NCNC(=O)NC1C(=O)NC(=O)N1CO)NC1C(=O)NC(=O)N1CO (centres undefined) [Imidurea] + CCCCNC(=O)OCC#CI [3-iodo-2-propynyl butylcarbamate (IPBC)] | 89 ± 7 | 92.5 ± 5.5
19 | Cc1cccc(N(C)C(=S)Oc2ccc3ccccc3c2)c1 [Tolnaftate] + CCCCNC(=O)OCC#CI [3-iodo-2-propynyl butylcarbamate (IPBC)] | 0 | 35.9 ± 0.84
20 | O=C(NCC(O)CO)c1c(I)c(C(=O)NCC(O)CO)c(I)c(N(CCO)C(=O)CO)c1I (centres undefined) [Ioversol] + CCCCNC(=O)OCC#CI [3-iodo-2-propynyl butylcarbamate (IPBC)] | 103 ± 18 | 98 ± 13
21 | CC(C(=O)O)c1ccc(C(=O)c2ccccc2)s1 (centres undefined) [Tiaprofenic acid] + CCCCNC(=O)OCC#CI [3-iodo-2-propynyl butylcarbamate (IPBC)] | 77.83 ± 0.32 | 83.38 ± 0.32
22 | N=C(N)NS(=O)(=O)c1ccc(N)cc1 [Sulfaguanidine] + CCCCNC(=O)OCC#CI [3-iodo-2-propynyl butylcarbamate (IPBC)] | 89.6 ± 2.5 | 92.4 ± 2.6

Reference: the supplement of paper PMC8007513
